Sampled rows, rich in hits. Any-hit rate of the full collection: about 0.99%.
TRPV1 ag: activates the human vanilloid receptor TRPV1; TRPV1-expressing cells, Fluo-8 calcium influx, agonist mode; activation, % at 8.33 µM; 320,000 compounds, 0.19% hits; in the data active = activation above about 80%; inconclusive = between about 30% and that limit
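Cells expressing TRPV1 were dye-loaded with Fluo-8 and read kinetically: 10 s baseline, 3 min after compound (agonist portion), then 2 min after EC20 capsaicin (allosteric enhancer portion). Calcium-bound dye fluorescence at 480/520 nm.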
TRHR agonist: agonists of human TRH receptor. TRHR cells, calcium flux fluo-8, FDSS agonist mode. 360,000 compounds, 0.18% hits. activation, % at 2 µM; in the data active = activation above about 30%
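Fluo-8-loaded TRHR cells; 10 s baseline, compound added, kinetic Ca2+ fluorescence read 1/s, agonist mode.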
TRPML1 inh: blocks the human TRPML1 channel; 390,000 compounds, 0.02% hits; AID 624415; TRPML1-inducible cells, Ca2+ dye fluorescence, FDSS; active compounds read low; inhibition of EC80 agonist-evoked calcium signal; activity change, negative = inhibition, % (no concentration beside the values); in the data active = activity change below about -50%; inconclusive = between about -30% and that limit;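 note: stimulus is agonist 54-4 at its EC80 concentration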
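TRPML1-DL cells, Tet-induced overnight (~16 h, 37 °C) at 1,500 cells/well, were loaded with Ca8 no-wash dye plus quencher for 45-90 min at room temperature. Compounds were pinned during FDSS kinetic reading; agonist 54-4 at EC80 (4 uM final) then added.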
TRHR PAM: TRH receptor (human) allosteric enhancement; TRHR cells, fluo-8 calcium fluorescence, EC20 TRH enhancement; 360,000 compounds, 0.66% hits; enhancement, % at 2 µM; P34981; in the data active = enhancement above about 30%
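Enhancer read-out: after compound pinning and an initial kinetic agonist-mode read, an EC20 of TRH (10 nM final) was injected and fluo-8 calcium signal (Ex 480/Em 530) followed at 1 s/cycle for 100 cycles in TRHR-expressing cells.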
TRPML1 ag: activates the human TRPML1 channel. TRPML1-expressing cells, Ca2+ dye fluorescence, FDSS. activation, % (test concentration not listed). Q9GZU1. 410,000 compounds, 0.12% hits. AID 624414; in the data active = activation above about 50%; inconclusive = mostly about 30% to 49%
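Tetracycline-induced TRPML1-DL cells are seeded and incubated overnight before loading with a no-wash Ca2+ dye and quencher. Agonist activity is taken from the 110 s fluorescence read following compound pin-transfer on an FDSS, before EC80 54-4 challenge.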
TRPV1 PAM: potentiators of human vanilloid receptor 1 (TRPV1) | TRPV1-expressing cells, Fluo-8 calcium influx, capsaicin EC20 potentiation | 320,000 compounds, 0.02% hits | potentiation, % at 8.33 µM; in the data active = potentiation above about 80%; inconclusive = between about 30% and that limit
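Cells expressing TRPV1 were dye-loaded with Fluo-8 and read kinetically: 10 s baseline, 3 min after compound (agonist portion), then 2 min after EC20 capsaicin (allosteric enhancer portion). Calcium-bound dye fluorescence at 480/520 nm.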
Each line names hits and unclear results; the compound was inactive in the other large screens.

Cc1ccc(C2C(C#N)=C(N)SC(N)=C2C#N)c(C)c1	TRPML1 ag 64.4
CC(C)C(=O)Nc1ccc(C(=O)CN2C(=O)NC3(CCOc4ccccc43)C2=O)cc1 (stereo not given)	TRPV1 ag 91
COc1ccc(Nc2sc(C(=O)c3ccc(Cl)cc3)c(N)c2C(=O)Nc2ccccc2OC)cc1	TRPML1 ag inconclusive
CC(C)(C)n1nnnc1C(c1cccnc1)N(Cc1ccccc1)Cc1ccco1 (stereo not given)	none
O=C(NCc1ccccc1)C1CCCN(S(=O)(=O)c2cccc3nonc23)C1 (stereo not given)	none
CC1=Nc2ccccc2/C1=C(/C)c1c(C)[nH]c2ccccc12	none (no result: TRPV1 ag, TRHR agonist, TRPML1 inh, TRHR PAM, TRPV1 PAM)
CCN1CCN(c2ccc(S(=O)(=O)N3CCCCC3)cc2NC(=O)/C=C/c2cc(OC)ccc2OC)CC1	TRHR PAM 30
CSc1ncc(Cl)c(C(=O)Nc2c(C(=O)c3ccc(Cl)cc3)oc3ccccc23)n1	TRHR PAM 47.3 (no result: TRPV1 ag, TRPV1 PAM)
COc1cccc(NC(=O)Nc2cc(-c3cn4cccnc4n3)ccc2C)c1	none (no result: TRPV1 ag, TRPV1 PAM)
O=C(NCc1ccc2c(c1)OCO2)C(=O)NCC1CCCO1 (stereo not given)	none
CNC(=O)c1ccc(Nc2nnc(C)c3ccccc23)cc1	none
O=C(C[n+]1c(Cl)ccc2ccccc21)c1ccc2ccccc2c1	none (no result: TRPV1 ag, TRHR agonist, TRPML1 inh, TRHR PAM, TRPV1 PAM)
CCCN1CNc2c(c(=O)[nH]c(=S)n2CCc2ccccc2OC)C1	none (no result: TRPV1 ag, TRHR agonist, TRPML1 inh, TRHR PAM, TRPV1 PAM)
CC1CCCCN1CCNC(=O)C1CCN(S(=O)(=O)c2cccc3cccnc23)CC1 (stereo not given)	TRHR PAM 31
COc1cccc(/C=N/n2c(SC)nnc2-c2ccccc2)c1OC	none
CC(Sc1nnc(-c2cccnc2)n1-c1ccccc1F)C(=O)N1CCCc2ccccc21 (stereo not given)	TRHR PAM 37.0 (no result: TRPML1 inh, TRPML1 ag)
Cc1ccc(NC(=O)c2ccc(S(=O)(=O)NCc3ccco3)cc2)cc1	TRPV1 ag 82
Cc1ccccc1C(=O)Nc1nnc(-c2ccc(C(C)(C)C)cc2)s1	TRPV1 PAM 82.7
CCN1CCN(Cc2c(O)ccc3c2O/C(=C\C=C\c2ccccc2OC)C3=O)CC1	TRHR agonist 33
O=[N+]([O-])c1ccc(O/N=[N+](\[O-])N2CCCCC2)c([N+](=O)[O-])c1	none (no result: TRPV1 ag, TRHR agonist, TRHR PAM, TRPV1 PAM)
C/C(CC(=O)Nc1ccc2c(c1)OCCO2)=N\NC(=O)COc1ccccc1	TRHR PAM 37
O=C(Nc1nccs1)[C@@H]1CC=C[C@@H]2CCN(C3CC3)C(=O)[C@@H]21	none (no result: TRPV1 ag, TRHR agonist, TRPML1 inh, TRHR PAM, TRPV1 PAM)
N#Cc1nc(Nc2ccc(C(F)(F)F)cc2)nc(NC2CCCC2)n1	none (no result: TRPV1 ag, TRPML1 inh, TRPML1 ag, TRPV1 PAM)
Cc1ccc(CNC(=O)CSCc2ccc(F)cc2)cc1	TRPV1 ag 81
CCOc1ccc(/C=C(\C#N)C(=O)c2c(C)[nH]c3ccccc23)cc1OC	TRHR PAM 36
Fc1ccccc1CNC(=S)NCc1ccc(Cl)cc1	TRPV1 ag 84
Cc1cccc(CCNC(=O)C2CCN(S(=O)(=O)c3cccc4cccnc34)CC2)c1	none
CCCNC(=O)C1CCC(Cn2c(=O)c3sccc3n(Cc3cccc(OC)c3)c2=O)CC1 (stereo not given)	TRHR PAM 53 (no result: TRPV1 ag, TRPV1 PAM)
CCSC(=O)N1CCN(/[N+]([O-])=N/Oc2ccc([N+](=O)[O-])cc2[N+](=O)[O-])CC1	none (no result: TRPV1 ag, TRHR agonist, TRHR PAM, TRPV1 PAM)
COC(=O)c1ccc(-n2cncn2)c([N+](=O)[O-])c1	TRHR PAM 37
C/C(=N\Nc1ccc2nncn2n1)c1ccco1	none
CC1(c2ccc([N+](=O)[O-])cc2)Nc2ccccc2S1 (stereo not given)	TRPML1 inh inconclusive, TRHR PAM 31
COc1ccc(-n2nc(C(=O)NCC(=O)NCCCN3CCCCCC3)c3ccccc3c2=O)cc1Cl	TRPV1 PAM 81
C=CCC1NS(=O)(=O)OC(COC)C1C (stereo not given)	none
Cc1cc(CNC(=O)C2CCC(=O)N(Cc3cccc(C(F)(F)F)c3)C2)no1 (stereo not given)	TRHR PAM 31
CC(C)(C)n1nnnc1C(c1ccccc1F)N(Cc1ccco1)CC1CCCO1 (stereo not given)	TRPV1 ag inconclusive, TRPML1 ag 66
CC(C)CC(c1nnnn1C(C)C)N1CCN(c2cccc(Cl)c2)CC1 (stereo not given)	TRPML1 ag 84

High-throughput results deposited in PubChem by National Center for Advancing Translational Sciences (NCATS).
